# Screening results (PubChem)
# Hits are enriched below; roughly 3.1% of the tested compounds scored in any of these assays.
# PAFAH1B2 inh = inhibitors of human PAFAH1B2. P68402. recombinant PAFAH1B2, FP-rhodamine activity probe, fluorescence polarization. inhibition, % at 3.39 µM. 340,000 compounds, 1.2% hits;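 active = inhibition above the mean of all tested compounds plus 3 SD, cut at about 24% in these data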
# E coli Lon inh = inhibits E. coli Lon protease | P0A9M0 | purified E. coli Lon protease, fluorescence polarization | inhibition, % at 7.94 µM | 360,000 compounds, 0.42% hits | AID 602123; in the data active = inhibition above about 13%, passing the limit was not always enough
# PAFAH2 FP inh = inhibitors of human PAFAH2 | 340,000 compounds, 0.99% hits | inhibition, % at 3.39 µM | recombinant PAFAH2, FP-rhodamine activity probe, fluorescence polarization | AID 492956 | Q99487;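 active = inhibition above the mean over all tested compounds plus 3 SD, cut at about 30% in these data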;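 also: inhibitors block probe labeling of enzyme so polarization drops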
# Rin1 Abl inh = inhibitors of human Rin1-Abl protein interaction; TR-FRET Rin1/Abl binding, biochemical; AID 588664; 360,000 compounds, 0.4% hits; inhibition, % at 7.35 µM; in the data active = inhibition above about 5%, passing the limit was not always enough
# PAFAH1B3 inh = PAFAH1B3 (human) inhibition | Q15102 | recombinant PAFAH1B3, FP-rhodamine probe, fluorescence polarization | inhibition, % at 3.39 µM | 340,000 compounds, 0.28% hits;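 active = inhibition above the screen-wide average of all tested compounds plus 3 SD, cut at about 25% in these data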
# pPAFAH FP inh = pPAFAH (human) enzyme inhibition. Q13093. recombinant pPAFAH, FP-rhodamine probe fluorescence polarization. inhibition, % at 3.39 µM. 330,000 compounds, 1.5% hits. AID 463082;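 active = inhibition above the mean inhibition across the screen plus 3 SD, cut at about 25% in these data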;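 also: inhibitors block binding of the rhodamine activity-based probe so polarization drops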
# PAFAH2 confirm = confirmation of human PAFAH2 inhibitors. shares compounds with PAFAH2 FP inh. recombinant PAFAH2, FP-rhodamine activity probe, fluorescence polarization. inhibition, % at 3.39 µM. 2,300 compounds, 65% hits;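 active = mean inhibition over three repeats above a set limit taken from the earlier primary screen, cut at about 30% in these data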;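 also: inhibitor blocks binding of rhodamine activity probe so polarization falls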
# Hits are given with their value; – = inactive; · = not tested or not shown.
SMILES,PAFAH1B2 inh,E coli Lon inh,PAFAH2 FP inh,Rin1 Abl inh,PAFAH1B3 inh,pPAFAH FP inh,PAFAH2 confirm
Cc1nc(C)c(C(=O)OCC(=O)NCCc2ccc(F)cc2)s1,–,–,31,–,–,·,–
COc1ccccc1Nc1nc(N)nc(CSC(=S)N2CCCCC2)n1,–,–,37.2,–,–,–,–
CC(C)c1ccc(CN2CCN(C(=O)CSc3nnnn3C3CC3)CC2)cc1,–,–,–,–,–,–,·
COc1cc(/C=C/C(=O)OCC(=O)N(CC(C)C)c2c(N)n(Cc3ccccc3)c(=O)[nH]c2=O)ccc1O,–,–,–,–,–,·,·
O=C(COC(=O)c1cccs1)NCCC1=CCCCC1,–,–,55.0,–,–,–,41.0
N=c1sccn1CC(=O)Nc1cccc(S(=O)(=O)N2CCCCCC2)c1,–,–,–,–,–,–,·
Cc1ccc(C(=O)OCc2nnc(-c3ccccc3)o2)o1,–,–,44,–,–,–,33
COC/C=C/C1=CC2=CC(=O)C(C)(OC(=O)c3cccs3)C(=O)C2=CO1 (configuration not stated),·,·,·,·,·,–,·
CN(C)S(=O)(=O)c1cccc(NC(=O)COC(=O)CCOc2ccccc2)c1,–,–,–,–,–,–,·
O=C(COC(=O)c1ccc(CO)cc1)NCc1cccs1,–,–,43,–,–,–,35
COc1ccc(C(=O)OCC(=O)NCCc2ccc(F)cc2)cc1S(=O)(=O)N1CCOCC1,–,–,66,–,–,–,47
COn1c2c(c3c4no[n+]([O-])c4ccc31)CCCC2,–,–,–,–,–,–,·
CC1CCCN(c2nc3ccccc3nc2C(C#N)S(=O)(=O)c2cccs2)C1 (configuration not stated),–,–,–,–,–,–,·
CC(C)CCNC(=O)CCc1nnc2n(CCCOC(C)C)c(=O)c3ccccc3n12,–,–,–,–,–,–,·
S=C1NCN(Cc2ccco2)CN1,–,–,–,–,–,–,·
CN(CC(=O)Nc1ccccc1Cl)C(=O)Cn1cnc2ccccc2c1=O,–,–,–,–,–,·,·
N#C/C(=C/c1ccc(F)cc1)S(=O)(=O)c1ccccc1,–,–,–,–,–,–,·
O=C(COc1ccccc1[N+](=O)[O-])Nc1cccc(S(=O)(=O)NC2=NCCCCC2)c1,–,–,–,–,–,–,·
CC(=O)c1c(N2CCOCC2)nc2ccc(Br)cc2c1-c1ccccc1,·,–,·,–,·,–,·
CN(C)CCSc1nc2cc(S(=O)(=O)N3CCCCC3)ccc2o1,–,–,–,–,–,–,·
CC(=O)Nc1ccc2c(c1)nc(C)n2-c1ccccc1,–,–,–,–,–,–,·
Cc1ccsc1C(=O)OCC(=O)Nc1cccc(S(=O)(=O)N2CCOCC2)c1,–,–,77,–,–,–,58
S=C(NCCCN1CCOCC1)Nc1ccc(N2CCOCC2)cc1,–,–,42,–,–,–,–
CN(CC(=O)Nc1ccccc1Br)C(=O)CNC(=O)c1ccco1,–,–,–,–,–,–,·
O=C(COC(=O)c1ccc(CO)cc1)Nc1ccc2ccccc2c1,–,–,80,–,–,–,71
SMILES,PAFAH1B2 inh,E coli Lon inh,PAFAH2 FP inh,Rin1 Abl inh,PAFAH1B3 inh,pPAFAH FP inh,PAFAH2 confirm
CC(=O)c1ccc(NC(=O)Nc2ccc(NS(=O)(=O)c3ccc(C)cc3)cc2)cc1,–,–,–,–,–,–,·
COc1cc2nc(CN3CCOCC3)n(CC(=O)NCC(F)(F)F)c(=O)c2cc1OC,–,–,–,–,–,–,·
COc1cc(NC(=O)C2(C)CCCN2C(=O)C(C)C)cc(OC)c1OC (configuration not stated),·,–,·,–,·,·,·
O=C(COC(=O)c1ccc(F)c(S(=O)(=O)N2CCCCC2)c1)NCc1ccc(F)cc1,–,–,32,–,–,–,–
CCOC(=O)c1nc2c(=O)n(C)c(=O)n(C)c2n(C)c1=O,–,–,–,–,–,–,·
NS(=O)(=O)c1ccc(O)c(NC(=O)c2ccc([N+](=O)[O-])cc2)c1,–,–,31,–,–,–,–
CCCCN(C(=O)C1CC(=O)N(c2ccc(C)cc2)C1)c1c(N)n(CCC)c(=O)[nH]c1=O (configuration not stated),–,–,–,–,–,·,·
O=C(COC(=O)c1cccs1)NCCc1ccc(F)cc1,–,–,55,–,–,·,49
